HEK cytotox – cytotoxic compounds in HEK 293 cells | 94,000 tested, 6.6% active | Potency, µM (series often up to 115 µM), without a hit: at the highest dose activity change, negative = cytotoxicity, most hits filed as inhibitors | HEK 293 viability, ATP luminescence (CellTiter-Glo), 48-72 h; further: on the % scale 0 is the no-effect control and ±100 the full control effect; nearly all actives have a fitted effect of over 60% in size
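Cytotoxicity was scored by loss of ATP-coupled luminescence (CellTiter-Glo) in HEK 293 cells. Compound treatment ran 48 or 72 hr at 37 degree Celsius, 5% CO2, 95% humidity.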
hNpr1 antagonist – antagonists of human natriuretic peptide receptor Npr1. P16066. Potency, µM (top dose mostly 46.3 µM), inactives show at the highest dose activity change, negative = inhibition, actives largely listed as inhibitors. 76,000 tested, 1.6% active. HEK293 hNpr1 GloSensor cGMP, ANP-stimulated luminescence; calls by dose curve; further: on the % scale 0 is the no-effect control and ±100 the full control effect; nearly all actives have a fitted effect of over 60% in size
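Compound pre-incubated 30 min at room temperature on GloSensor-loaded HEK293 cells stably carrying hNpr1 and the pGS-40F cGMP biosensor. Stimulation uses hNppA at 0.1 nM final; luminescence is taken at baseline and 20 min post-agonist.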
NIH3T3 tox – NIH 3T3 cell cytotoxicity | Potency, µM (highest dose often 96.7 µM), for inactives: at the highest dose activity change, negative = cytotoxicity, usual class: inhibitors | AID 1345082 | NIH 3T3 viability, CellTiter-Glo ATP luminescence, 48-72 h | 94,000 tested, 4.3% active; further: on the % scale 0 is the no-effect control and ±100 the full control effect; nearly all actives have a fitted effect of over 55% in size
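ATP-dependent luminescence (CellTiter-Glo) served as the viability signal for NIH 3T3 cells treated with compound for 48 or 72 hr at 37 °C.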
GPT2 inhibitor – GPT2 alanine aminotransferase inhibition; Recombinant GPT2, coupled pyruvate oxidase/HRP Amplex Red fluorescence; Potency, µM (top dose mostly 57.7 µM), for the others: top-dose activity change, negative = inhibition, usual class: inhibitors; 100,000 tested, 0.25% active; further: on the % scale 0 is the no-effect control and ±100 the full control effect; nearly all actives have a fitted effect of over 60% in size
Target sequence (Q8TD30 whole entry, looked up): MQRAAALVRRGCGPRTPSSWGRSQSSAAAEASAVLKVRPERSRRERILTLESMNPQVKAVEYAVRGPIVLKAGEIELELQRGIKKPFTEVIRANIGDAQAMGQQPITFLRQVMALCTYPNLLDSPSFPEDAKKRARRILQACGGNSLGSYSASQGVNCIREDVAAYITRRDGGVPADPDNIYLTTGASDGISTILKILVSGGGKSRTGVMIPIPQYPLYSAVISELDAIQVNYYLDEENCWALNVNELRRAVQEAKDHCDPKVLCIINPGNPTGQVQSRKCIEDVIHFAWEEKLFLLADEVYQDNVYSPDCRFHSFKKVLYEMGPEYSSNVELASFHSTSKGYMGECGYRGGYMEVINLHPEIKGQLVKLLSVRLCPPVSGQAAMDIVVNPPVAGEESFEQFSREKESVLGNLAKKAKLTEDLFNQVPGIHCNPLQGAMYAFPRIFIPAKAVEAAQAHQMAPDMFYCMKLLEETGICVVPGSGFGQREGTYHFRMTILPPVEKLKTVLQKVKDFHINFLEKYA
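Recombinant GPT2 (10ng/uL) with 250uM a-KG and 2mM L-alanine, 30 min at room temperature, in HEPES pH 7.5 buffer. Pyruvate detected by pyruvate oxidase/HRP/Amplex Red fluorescence after 30 min in the dark; AOA (50uM) as positive control.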
Luciferase inh – inhibitors of firefly (Photinus pyralis) luciferase | purified P. pyralis luciferase, luminescence, biochemical | Potency, µM (doses to about 115 µM), hits mostly inhibitors | 76,000 tested, 2.5% active | AID 1347043; further: on the % scale 0 is the no-effect control and ±100 the full control effect; nearly all actives have a fitted effect of over 65% in size
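FLuc 10nM, D-luciferin 10uM, ATP 10uM, Mg acetate 10mM, Tris acetate pH 7.5, Tween/BSA; cpd qHTS; enzyme added last; CCD luminescence.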
NPR1 antag cnf – confirmation of human Npr1 natriuretic peptide receptor antagonists | shares compounds with hNpr1 antagonist | HEK293 hNpr1 cGMP GloSensor luminescence, ANP-stimulated | Potency, µM (top dose mostly 57.6 µM), without a hit: at the highest dose activity change, negative = inhibition, usual class: inhibitors | 1,400 tested, 76% active | AID 1347044; calls by dose curve; further: nearly all actives have a fitted effect of over 70% in size
NPR2 antag – hNpr2 antagonism, selectivity versus Npr1; Potency, µM (highest dose often 57.6 µM), for inactives: at the highest dose activity change, negative = inhibition, most hits filed as inhibitors; 1,400 tested, 67% active; HEK293 hNpr2 GloSensor cGMP luminescence, CNP-stimulated; shares compounds with hNpr1 antagonist; calls by dose curve; further: nearly all actives have a fitted effect of over 70% in size
FLuc counter – counter-screen for Npr1 antagonists: firefly luciferase inhibitors; shares compounds with hNpr1 antagonist; Potency, µM (highest dose often 57.6 µM), for inactives: at the top dose activity change, negative = inhibition, usual class: inhibitors; purified FLuc enzyme, luminescence, Km substrate; 1,400 tested, 0.7% active; further: 0% is about no effect
GloSensor cGMP – control cell line activity, Npr1 antagonist counter-screen | shares compounds with hNpr1 antagonist | HEK293 GloSensor cGMP, SNP-stimulated, luminescence | Potency, µM (doses to about 57.6 µM), for inactives: top-dose activity change, negative = inhibition, usual class: inhibitors | 1,400 tested, 69% active; calls by dose curve; further: on the % scale 0 is the no-effect control and ±100 the full control effect; nearly all actives have a fitted effect of over 70% in size
The depositor's hits bear a star; i = inactive; u = inconclusive; x = not tested or not shown; [ ] = dose if it differs, or a comment. Only some compounds are listed: those with a hit (about 10% of all), similar ones and a draw of the others. Unless noted, the call rests on the fitted dose curve; in most records, active means well fitted curve in the direction sought with a large enough effect; inconclusive means small, poorly fitted or top-dose-only effect, or another doubt; inactive means no such curve, though single readings can be large; an effect the other way counts as inactive or inconclusive. Potency means the concentration at half of the fitted maximal effect.

SMILES	HEK cytotox	hNpr1 antagonist	NIH3T3 tox	GPT2 inhibitor	Luciferase inh	NPR1 antag cnf	NPR2 antag	FLuc counter	GloSensor cGMP
Cc1nc(N2CCC(NC(=O)c3ccc4ccccc4n3)CC2)cc(C(F)(F)F)n1	45µM*	10µM*	u	i	i	14µM*	14µM*	1%	12µM*
CC1=NS(=O)(=O)N(Cc2ccccc2)C=C1C(=O)OCc1nc(-c2ccccc2F)no1	-29%	-19%	u	-4%	i	x	x	x	x
Cc1noc(C)c1-c1cc2c(c(-c3ccccc3)c1)C(=O)N(C)C2	40µM*	28µM*	u	i	i	28µM*	18µM*	1%[86.2 µM]	18µM*
CC1=CC2(O)/C=C/C(C)(O)CC(O)/C=C/C(=O)OC23C(=O)NC(CC(C)C)C3C1C (stereo unspecified)	x	x	x	-1%[27.3 µM]	x	x	x	x	x
COc1ccc(N2CC(COc3ccccc3)Oc3ncccc3C2=O)cc1 (stereo unspecified)	u	x	u	i	x	x	x	x	x
CC1=C[C@@H](CNC(=O)C2CC2)[C@H](C(C)C)C[C@H]1Cc1nc2ccccc2n1C	45µM*	25µM*	100µM*	-7%[88.5 µM]	i	31µM*	35µM*	3%[86.2 µM]	25µM*
COc1cc(-c2noc(-c3ncn4c3COC(c3ccc(F)cc3)C4)n2)cc(OC)c1OC (stereo unspecified)	u	0%	u	i	i	x	x	x	x
COc1cccc(NC(=O)N2CCCC(Cn3c(C)nc4cccnc43)C2)c1 (stereo unspecified)	12%	-1%	1%	-5%	i	x	x	x	x
COc1cccc(-c2n[nH]c3c2CC(=O)N(Cc2ccccc2)C3)c1	-6%[172 µM]	-3%[70.6 µM]	u	-6%[88.5 µM]	i	x	x	x	x
F[C@@H]1CN(Cc2ccc(C(F)(F)F)cc2)C[C@@H]1OCc1nc2ccccc2[nH]1	79µM*	28µM*	u	u	i	40µM*	40µM*	-2%[86.2 µM]	40µM*
COCC(=O)N1CCC(=O)N(CCC#N)C[C@H]2CN(C)c3ccccc3[C@@H]21	u	x	-31%[46.1 µM]	1%[27.3 µM]	x	x	x	x	x
O=C1CCCCC(C(=O)NCc2ccc(OC(F)(F)F)cc2)N1 (stereo unspecified)	-15%	x	-29%	i	x	x	x	x	x
COc1ccc(C)cc1NC(=O)Cn1c(N(C)Cc2ccccc2)nc(C)cc1=O	u	13µM*	-32%	-9%	i	24µM*	24µM*	0%	31µM*
CCNC(=O)N[C@H]1C[C@@H](Cc2cc(-c3ccccc3)on2)C1(C)C	u	-21%[70.6 µM]	u	-14%[88.5 µM]	u	x	x	x	x
COc1cc(Cl)ccc1C(=O)N1CCN(C(=O)c2nnn3c2COC(c2ccccc2)C3)CC1 (stereo unspecified)	u	u	u	i	i	22µM*	u	3%	31µM*
O=C(Nc1ccccc1)NC1CCN(Cc2ccc(-c3ccsc3)cc2)C1 (stereo unspecified)	u	x	u	i	x	x	x	x	x
FC(F)(F)c1cccc2c(N3CCOC(C(F)(F)F)C3)ccnc12 (stereo unspecified)	u	10µM*	-46%	-5%[11.5 µM]	i	24µM*	u	4%	19µM*
CO[C@H]1C(=O)N(C(C)C)[C@H]1C1CCN(Cc2cccc(C#N)c2)CC1	-11%	-2%	-16%	i	i	x	x	x	x
COc1ccc(C(=O)N2CCC3(C2)C(=O)N(Cc2ccccc2)c2ccccc23)cc1 (stereo unspecified)	u	5µM*	u	i	i	17µM*	17µM*	-1%	11µM*
CO[C@H]1CN(C2CCN(C(=O)c3cc(C)n(C)n3)CC2)[C@H]1c1cccnc1	i	x	-13%	i	x	x	x	x	x
O=C(c1ccco1)N1CCCn2cc(-c3ccc4c(c3)OCO4)nc21	u	5%	i	i	i	x	x	x	x
COc1ccc(NC(=O)c2ccc3c(c2)N(C)C2CCCCN2C3=O)cc1 (stereo unspecified)	u	-6%	u	-19%	u	x	x	x	x
CSCc1nc(CNc2nc(C3CCCC3)nc3c2cnn3C)cs1	25µM*	8.9µM*	u	i[11.5 µM]	i	15µM*	19µM*	0%	12µM*
CCOc1ccc(CC(=O)N2CCC(Cc3nc(-c4ccc(OC)cc4)no3)CC2)cc1OCC	u	16µM*	u	i	i	27µM*	22µM*	0%	24µM*
O=C(c1cc(Cl)ccc1F)N1CCC(Cc2nc(-c3ccc(F)cc3)no2)CC1	u	3.2µM*	u	i	i	4.3µM*	5.4µM*	4%	4.3µM*
SMILES	HEK cytotox	hNpr1 antagonist	NIH3T3 tox	GPT2 inhibitor	Luciferase inh	NPR1 antag cnf	NPR2 antag	FLuc counter	GloSensor cGMP
O=C(Cc1c[nH]c2ncc(-c3ccccc3)cc12)N1CCCC1	u	u	u	-27%[88.5 µM]	i	28µM*	u	u	u
COc1cc(NC(=O)Cn2c(N(C)Cc3ccccc3)nc(C)cc2=O)cc(OC)c1OC	u	7.1µM*	u	-10%	i	11µM*	14µM*	0%	11µM*
COCCC(=O)N[C@H]1CC[C@]2(C)CCC([C@H](C)C(=O)N(C)Cc3ccccc3)[C@H](O)[C@H]2[C@@H]1C (stereo partly specified)	-17%	2%	-17%	-7%	i	x	x	x	x
O=C(C1CCCC1)N1Cc2ccccc2CC2(CCN(CC3CCNC3)C2)C1 (stereo unspecified)	u	x	u	i	x	x	x	x	x
COc1ccc(Cc2nnc3ccc(C(=O)NCCCc4ccccc4)cn23)cc1	-22%	x	u	1%	x	x	x	x	x
CNC(=O)c1cc(C2CC2)nc2c1c(C1CCCN(C(=O)c3ccc(Cl)nc3)C1)nn2C (stereo unspecified)	-28%	x	u	x	x	x	x	x	x
O=C(c1ccc(F)cc1F)N1CCC2(CC1)N=C(c1ccc(Br)cc1)NO2	u	11µM*	u	2%	i	17µM*	15µM*	-2%	12µM*
CC(C)CNC(=O)[C@@H]1CCCN1c1nccc(Nc2ccccc2Cl)n1	u	x	u	-4%	x	x	x	x	x
O=C(C1CCCC1)N1CCC(CCOc2ccc(F)cc2)C1 (stereo unspecified)	u	u	u	-6%	i	u	u	3%	22µM*

Screens: PubChem BioAssay, National Center for Advancing Translational Sciences (NCATS)
